Hsp90 Hop PPI: qHTS Assay for Disrupters of an Hsp90 Co-Chaperone Interaction; AlphaScreen TPR2A-His6 binding biotin-Hsp90 C-terminal peptide; Potency, µM (titrated, usually from 57 µM), without a hit: at the highest dose activity change, negative = inhibition; 0.44% of 71,000 active; AID 595, 2007; active = well fitted curve in either direction with a large enough effect; inconclusive = small, poorly fitted or top-dose-only effect, or another doubt; also: % is scaled to controls: 0 for no effect and ±100 for the full control effect
15-hLO-2 inh: qHTS Assay for Inhibitors of 15-hLO-2 (15-human lipoxygenase 2); 0.56% of 110,000 active; Polyunsaturated fatty acid lipoxygenase ALOX15B (Homo sapiens), O15296; purified 15hLO-2, xylenol orange hydroperoxide absorbance; Potency, µM (titrated, usually from 57.1 µM), for inactives: at the highest dose activity change, negative = inhibition, most hits filed as inhibitors; also: % is scaled to controls: 0 for no effect and ±100 for the full control effect; nearly all actives have a fitted effect of over 60% in size
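Purified human 15hLO-2 (50 nM final) preincubated with compounds 15 min at room temperature in 25 mM Hepes pH 7.5, 0.01% Triton X-100, then 45 uM arachidonic acid added for 90 min; hydroperoxide detected via ferrous/xylenol orange, 573/405 nm absorbance ratio.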
Casp7 inh: qHTS Assay for Allosteric/Competitive Inhibitors of Caspase-7; recombinant caspase-7, Ac-DEVD-AFC fluorescence rate; 0.02% of 75,000 active; Potency, µM (highest dose often 57.5 µM), without a hit: at the highest dose activity change, negative = inhibition, most hits filed as inhibitors; P55210; active = well fitted inhibition curve with a large enough effect in the main read-out, with a control signal flat, not every such curve was filed as active; inconclusive = small, poorly fitted or top-dose-only effect, or a change in a side signal; also: % of control where 0% means no effect
ALOX15 inhib: qHTS Assay for Inhibitors of 15-hLO (15-human lipoxygenase) | 1.4% of 74,000 active | Potency, µM (doses to about 57.1 µM), for the others: at the highest dose activity change, negative = inhibition, most hits filed as inhibitors | Polyunsaturated fatty acid lipoxygenase ALOX15 (Homo sapiens), P16050 | purified 15hLO-1, xylenol orange hydroperoxide absorbance | AID 887, 2007; also: % is scaled to controls: 0 for no effect and ±100 for the full control effect; nearly all actives have a fitted effect of over 55% in size
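Hydroperoxide formed from arachidonic acid (50 uM) by purified human 15hLO-1 (40 nM) oxidizes ferrous iron, and the ferric-xylenol orange complex is read at 573 versus 405 nm. Compounds were preincubated 15 min; reaction ran 6 min at room temperature.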
Tau fil binding: qHTS Assay for Tau Filament Binding | Microtubule-associated protein tau (Homo sapiens), P10636 | 2% of 71,000 active | recombinant tau filaments, thioflavin S fluorescence, 15 h; filaments grown with octadecylsulfate alongside compound | Potency, µM (top dose mostly 57.1 µM), for inactives: top-dose activity change, negative = inhibition;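 also: % is scaled to controls: 0 for no effect and ±100 for the full control effect; actives lower thioflavin S fluorescence by blocking filaments or displacing dye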
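Read-out: ThS fluorescence, 450 nm excitation/510 nm emission; lower signal marks blocked filament formation or displaced dye. Tau at 1 uM with 30 uM ODS, 10 uM ThS, 5 mM DTT, 100 mM NaCl, 10 mM HEPES pH 7.4; 15 h, 37 C.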
Caspase-1 inhib: qHTS Assay for Allosteric/Competitive Inhibitors of Caspase-1; Caspase-1 enzyme, Ac-WEHD-AFC fluorogenic rate; Potency, µM (highest dose often 57.5 µM), for inactives: at the top dose activity change, negative = inhibition, usual class: inhibitors; 0.03% of 75,000 active; AID 900, 2007;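 also: plate controls were vehicle for no effect and no substrate for full effect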
An asterisk follows results filed as active; i = inactive; ? = inconclusive; . = not tested or not shown; ! = not active in a repeat; [ ] = remark or other dose. Compounds with a hit are over-represented: about 2.4% of the library has one in this group of screens. Unless noted, calls follow the shape of the dose curve; as a rule, active = well fitted curve in the direction sought with a large enough effect; inconclusive = small, poorly fitted or top-dose-only effect, or another doubt; inactive = no such curve, though single readings can be large; an effect the other way counts as inactive or inconclusive. Potency is read from the fitted curve at half-maximal effect.

SMILES	Hsp90 Hop PPI	15-hLO-2 inh	Casp7 inh	ALOX15 inhib	Tau fil binding	Caspase-1 inhib
COc1ccc(C(=O)C(C)N(C(=O)c2ccc(Cl)cc2Cl)N2C(=O)C3C4C=CC(C4)C3C2=O)cc1 (stereo not drawn)	.	-2%	.	.	.	.
FC(F)(F)c1cc(-c2ccco2)nc(NCc2ccccc2)n1	.	-12%	.	.	.	.
CC(=O)C1=C(C)NC(=O)NC1c1cccs1 (stereo not drawn)	.	4%	.	.	.	.
CCOC(=O)C(CCc1ccccc1)NC(C)C(=O)N1C(C(=O)O)CC2CCCC21 (stereo not drawn)	.	24%	-2%	3.2µM*	.	2%
COC(=O)COc1ccc(S(=O)(=O)NCCC2=CCCCC2)cc1C	1%	-7%	-7%	6.3µM*	-2%	-2%
CCOC(=O)c1cc(C)[nH]c(=S)c1C#N	-4%	25µM*	-3%	4µM*	-16%	-2%
CCOc1ccc(N2C(=O)CC(N3CC(C)OC(C)C3)C2=O)cc1 (stereo not drawn)	.	-3%	-1%	1%	.	3%
COc1cc(C(Nc2ccccn2)c2ccc3ccc(C)nc3c2O)cc(OC)c1O (stereo not drawn)	?	77%	-24%	13µM*	13µM*	?
COc1ccccc1N1CCN(c2cc(=O)n(Cc3ccc(F)cc3)c(=O)[nH]2)CC1	-1%	.	1%	2%	68%	-5%
O=c1c(-c2ccccc2)coc2cc(O)cc(O)c12	.	5%	2%	3.2µM*	.	0%
CCOC(=O)c1cc2c(=O)n3ccccc3nc2n(Cc2ccc(Cl)cc2)c1=N	-5%	.	?	-3%	0.5µM*	.
O=c1c(-c2ccccc2)nc2cnc(N3CCNCC3)nc2n1Cc1cccs1	-1%	28%	?	-3%	5µM*	.
O=C1C2CCCCN2C(=O)N1CCCCN1CCN(c2ccc([N+](=O)[O-])cc2)CC1 (stereo not drawn)	.	-5%	.	.	.	.
Cc1nn(-c2ccccc2)c(Cl)c1C(=O)NCC(C)C	.	-4%	.	.	.	.
CCNc1nc(NCC)nc(ON=C(C)C)n1	.	-10%	.	.	.	.
CN1C(=O)CSc2ccc(NC(=O)Nc3ccccn3)cc21	-9%	-6%	-5%	4%	10µM*	-2%
COC(=O)c1c(C(=O)OC)c2n(c1C)CCC2	-6%	2%	0%	4%	-1%	0%
Nc1cc(Cl)c(N)cc1Cl	-3%	-24%	-1%	9%	25µM*	-2%
Cc1cc2c(=O)n(NC(N)=O)c(C)nc2s1	0%	2%	1%	2%	-13%	-1%
CCCN(CCC)c1nc2ccccc2nc1C(C#N)C(=O)OCCOC (stereo not drawn)	-4%	-14%	?	-3%	1.3µM*	.
Oc1ccc(CN2CCN(Cc3ccccc3)CC2)c2cccnc12	4µM*	-1%	0%	59%	-24%	-1%
COc1ccc(NC(=O)CSc2nc(C)c3c(c2C#N)CCCC3)cc1	.	0%	.	.	.	.
NC[C@@H]1O[C@H](C23CC4CC(CC(C4)C2)C3)Cc2c1ccc(O)c2O	?	17%	-1%	-17%[25.6 µM]	32µM*!	-1%
O=C(CSc1nnc(CNC(=O)c2ccccc2F)o1)c1ccc(Cl)cc1	-2%	-17%	-1%	-7%	32µM*	1%
C(=N\n1cnnc1)/c1ccc2ncccc2c1	-2%	9%	-2%	11%	13µM*	2%
SMILES	Hsp90 Hop PPI	15-hLO-2 inh	Casp7 inh	ALOX15 inhib	Tau fil binding	Caspase-1 inhib
COc1ccc(CCNC(=O)COC(=O)c2ccco2)cc1OC	0%	-3%	0%	11%	-6%	-4%
N#CC1=C(N)Oc2cc(O)ccc2C1c1ccncc1 (stereo not drawn)	.	-1%	.	.	.	.
COc1ccc(OC)c(N=C2C(=O)Nc3ccccc32)c1	-4%	3%	-1%	10%	0%	-3%
Cc1cccc(-n2c(=O)[nH]c3c(C(N)=O)nc(C(C)C)nc32)c1	-3%	.	-15%	-4%	16µM*	-9%
COCc1cc(C)nc2sc(C(=O)N3CCN(c4ccccc4)CC3)c(N)c12	?	3%	-16%	6.3µM*	-9%	-12%
COc1ccc(C(=O)Nc2nc3c(s2)Cc2cc(OC)ccc2-3)cc1	.	-2%	.	.	.	.
COC(=O)C1=C(C)NC(C)=C(C(=O)OC)C1C(=O)OCCN1C(=O)c2ccccc2C1=O	-2%	2%	0%	8%	3%	-1%
CCCCCCCC(=O)OCCOC(=O)CCCCCCC	.	11%[0.0915 µM]	.	.	.	.
Cn1c(/N=C/c2c(O)ccc3ccccc23)nc2ccccc21	-11%[11 µM]	?	-9%	4µM*	?	-9%
Cc1ccc(C23CC4CC(CC(NC(=O)N5CCN(C)CC5)(C4)C2)C3)cc1	-3%	3%	1%	-3%	16µM*	0%
Cc1cccn2c(=O)c3cc(C(=O)NC(C)c4ccccc4)c(=N)n(CCCn4ccnc4)c3nc12 (stereo not drawn)	-21%	.	?	15%	1.3µM*	.
N#Cc1c(N2CCCC2)nc(N)c2c(N)nc(N3CCCC3)cc12	25µM*	20%	?	-6%	-26%	.
CN(C)c1ccc(-c2nc(NCc3cccnc3)c3ccccc3n2)cc1	-9%	34%	-9%	20µM*	i	-5%
NC1(C(=O)O)CCC1	-3%	22%	0%	-28%[25.6 µM]	?	2%
CN(C)Cc1ccccc1-c1cc(-n2ccnc2)ncn1	-10%	23%	0%	13µM*	-3%	2%
COc1ccc(-n2nc3cc(C)c(N)c(Br)c3n2)cc1	0%	10µM*	-22%	16µM*	20µM*	?
O=C1OCc2cccc3cccc1c23	4%	-13%	0%	7%	6%	0%
CCOC(=O)c1cnc2ccc(C(=O)OC)cc2c1NCc1ccco1	1%	3%	-2%	-1%	2%	-1%
O=C(Nc1ccc2c(c1)OCO2)C1(S(=O)(=O)c2ccc(Cl)cc2)CC1	-7%	-11%	1%	-3%	16µM*	2%
CCOc1cccc(=O)c2c(C)n(Cc3ccco3)c(C)c12	-9%	-20%	-30%	-25%	4µM*	?
COc1ccc(C/C(N)=N/OC(=O)Cc2ccc(OC)c(OC)c2)cc1	.	-2%	.	.	.	.
COC(=O)[C@@]1(Cc2ccc(OC)cc2)[C@H]2c3cc(C(=O)N4CCCC4)n(CCCNc4ncc(C(F)(F)F)cc4Cl)c3C[C@H]2CN1C(=O)c1ccccc1	-20%	-1%	-3%	.	10%	-2%
O=C(N/N=C/c1ccc(O)cc1O)c1cc(-c2ccccc2)n[nH]1	.	.	-6%	-7%	.	-4%
